Laboratory results from paper PMC5540273 (PLoS ONE, 2017).

Columns and labels:
AAK1 = conditions: concentration: 1 μM, replicates: in singlicate; n = 1
ABL1-nonphosphorylated = conditions: concentration: 1 μM, replicates: in singlicate; n = 1
ABL1-phosphorylated = conditions: concentration: 1 μM, replicates: in singlicate; n = 1
ABL2 = conditions: concentration: 1 μM, replicates: in singlicate; n = 1
ACVR1B = conditions: concentration: 1 μM, replicates: in singlicate; n = 1
p38-beta = system: T1, p38-beta;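 further: kd values determined as follow-up on hits from a single-replicate KINOMEscan panel screen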
T1 construct: gene MAPK11
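Wherever %Inh is given: KINOMEscan kinase panel screen.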

Cc1c(Cn2c(C)c(C)n3c(=O)cc(N4CCOCC4)nc23)cccc1C(F)(F)F [GSK2328680]
%Inh (AAK1): 0% | %Inh (ABL1-nonphosphorylated): 0% | %Inh (ABL1-phosphorylated): 0% | %Inh (ABL2): 11% | %Inh (ACVR1B): 20%

CCCCc1nn2ncccc2c1-c1ccnc(NC2CC2)n1 [GW684374]
%Inh (AAK1): 14% | %Inh (ABL1-nonphosphorylated): 0% | %Inh (ABL1-phosphorylated): 0% | %Inh (ABL2): 0% | %Inh (ACVR1B): 0%

COc1ccc(Nc2nccc(NCCNC(=O)Nc3cc(C)ccc3C)n2)cc1 [GSK1379899]
%Inh (AAK1): 0% | %Inh (ABL1-nonphosphorylated): 0% | %Inh (ABL1-phosphorylated): 0% | %Inh (ABL2): 5% | %Inh (ACVR1B): 0%

COc1ccc(-c2coc3ccc(-c4nnc(C)o4)cc23)cc1
%Inh (AAK1): 0% | %Inh (ABL1-nonphosphorylated): 32% | %Inh (ABL1-phosphorylated): 7% | %Inh (ABL2): 0% | %Inh (ACVR1B): 12%

CS(=O)(=O)CCNCc1nc(-c2ccc3ncnc(Nc4ccc5c(cnn5Cc5ccccc5)c4)c3c2)cs1.Cl.Cl [GW569716]
%Inh (AAK1): 0% | %Inh (ABL1-nonphosphorylated): 68% | %Inh (ABL1-phosphorylated): 0% | %Inh (ABL2): 13% | %Inh (ACVR1B): 0%

O=C(Nc1n[nH]c2nc(-c3ccco3)c(Br)cc12)C1CCN(Cc2ccccc2)C1.O=C(O)[C@H](O)[C@@H](O)C(=O)O (centres unmarked) [SB-742034]
%Inh (AAK1): 29% | %Inh (ABL1-nonphosphorylated): 33% | %Inh (ABL1-phosphorylated): 23% | %Inh (ABL2): 4% | %Inh (ACVR1B): 20%

COc1ccc(CSc2nnc(-c3ccc4c(c3)CCO4)o2)cc1
%Inh (AAK1): 8% | %Inh (ABL1-nonphosphorylated): 28% | %Inh (ABL1-phosphorylated): 0% | %Inh (ABL2): 8% | %Inh (ACVR1B): 0%

CC(C)c1cc(-c2ccc3c(N)n[nH]c3c2)nc(N)n1 [GSK2250882]
%Inh (AAK1): 53% | %Inh (ABL1-nonphosphorylated): 0% | %Inh (ABL1-phosphorylated): 0% | %Inh (ABL2): 13% | %Inh (ACVR1B): 0%

CNC(=O)c1ccc(C)c(-n2c(C)cc(OCc3ccc(F)cc3F)c(Br)c2=O)c1
Kd (p38-beta): 120 nM | %Inh (AAK1): 0% | %Inh (ABL1-nonphosphorylated): 0% | %Inh (ABL1-phosphorylated): 0% | %Inh (ABL2): 0% | %Inh (ACVR1B): 7%

O=C(Nc1n[nH]c2nc(-c3cccs3)c(Br)cc12)C1CCCC1 [SB-743341]
%Inh (AAK1): 0% | %Inh (ABL1-nonphosphorylated): 48% | %Inh (ABL1-phosphorylated): 19% | %Inh (ABL2): 5% | %Inh (ACVR1B): 17%

COc1cccc(NC(=O)Nc2ccc(C)c(-c3ccc(C(=O)Nc4ccncc4)cc3)c2)c1 [GSK1398474]
%Inh (AAK1): 0% | %Inh (ABL1-nonphosphorylated): 4% | %Inh (ABL1-phosphorylated): 0% | %Inh (ABL2): 21% | %Inh (ACVR1B): 0%

COc1ccc(Nc2nccc(N3CCC(NC(=O)C(C)c4ccc(Cl)cc4)CC3)n2)cc1 (centres unmarked) [GSK1379812]
%Inh (AAK1): 23% | %Inh (ABL1-nonphosphorylated): 4% | %Inh (ABL1-phosphorylated): 0% | %Inh (ABL2): 28% | %Inh (ACVR1B): 0%

COc1ccc(Nc2nccc(N3CCC(NC(=O)C(C)c4ccc(Cl)cc4)C3)n2)cc1 (centres unmarked) [GSK1379735]
%Inh (AAK1): 14% | %Inh (ABL1-nonphosphorylated): 0% | %Inh (ABL1-phosphorylated): 0% | %Inh (ABL2): 18% | %Inh (ACVR1B): 19%

Nc1ncnc2occ(-c3ccc4c(c3)CCN4C(=O)Cc3cc(F)ccc3F)c12 [GSK2645446]
%Inh (AAK1): 53% | %Inh (ABL1-nonphosphorylated): 27% | %Inh (ABL1-phosphorylated): 3% | %Inh (ABL2): 13% | %Inh (ACVR1B): 0%

Cc1nccc(-c2c(-c3ccc(F)cc3)ncn2CCCN2CCOCC2)n1.Cl [SB-282975]
%Inh (AAK1): 0% | %Inh (ABL1-nonphosphorylated): 26% | %Inh (ABL1-phosphorylated): 0% | %Inh (ABL2): 22% | %Inh (ACVR1B): 36%

Cc1ccc(NC(=O)c2ccc(Cl)cc2)cc1-c1ccc(C(=O)Nc2ccncc2)cc1 [GSK1398467]
%Inh (AAK1): 8% | %Inh (ABL1-nonphosphorylated): 0% | %Inh (ABL1-phosphorylated): 0% | %Inh (ABL2): 20% | %Inh (ACVR1B): 0%

COC(=O)C(NC(=O)NC1CCN(c2ccnc(Nc3ccc(F)cc3)n2)C1)c1ccccc1 (centres unmarked) [GSK1379712]
%Inh (AAK1): 5% | %Inh (ABL1-nonphosphorylated): 0% | %Inh (ABL1-phosphorylated): 0% | %Inh (ABL2): 0% | %Inh (ACVR1B): 0%

COc1ccc2cc(-c3nc(-c4ccccc4C(C)C)[nH]c3-c3ccncc3)ccc2c1 [SB-660566]
%Inh (AAK1): 20% | %Inh (ABL1-nonphosphorylated): 0% | %Inh (ABL1-phosphorylated): 3% | %Inh (ABL2): 8% | %Inh (ACVR1B): 74%

CNc1nc(-c2ccc3c(N)n[nH]c3c2)cc(N2C[C@@H](C(=O)NC3CCCCC3)OC[C@H]2C)n1 [GSK2375584]
%Inh (AAK1): 40% | %Inh (ABL1-nonphosphorylated): 6% | %Inh (ABL1-phosphorylated): 0% | %Inh (ABL2): 3% | %Inh (ACVR1B): 0%

Cc1ccc(-c2nc(Nc3ccncc3)c3ccccc3n2)s1 [GSK189015]
%Inh (AAK1): 12% | %Inh (ABL1-nonphosphorylated): 0% | %Inh (ABL1-phosphorylated): 0% | %Inh (ABL2): 21% | %Inh (ACVR1B): 0%
